Screening data: PubChem BioAssay, National Center for Advancing Translational Sciences (NCATS)
Most compounds without a hit are left out; they make up all but 0.25% or so of the library.
TCR act: activators of T cell receptors. Potency, µM (highest dose often 9.22 µM), hits mostly activators. primary human leukocytes, anti-CD3, IL-2 HTRF, 48 h. 330,000 tested, under 10 active
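Readout: HTRF IL-2, Eu-cryptate/d2 antibody pair, 320nm excitation, 665nm emission. Stimulus: a-CD3 beads, no co-stimulation. Cells: primary human leukocytes. Exposure: 48 hr with compound.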
Integrin act MD: activators of alpha7 integrin expression for muscular dystrophy; alpha7betagal myoblasts, beta-gal FDG fluorescence, 48 h; Potency, µM (highest dose often 38.3 µM), hits mostly activators; hit rate 0.064% among 350,000; AID 624291; also: nearly all actives have a fitted effect of over 60% in size
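Alpha7betagal+/- myoblasts (passage 13) were plated 16-24 hr, then exposed to compounds (1:260 dilution of DMSO stock) for 48 hours at 37C. After MPER lysis, β-galactosidase reporter activity was read as FDG fluorescence (ex 480/em 540) after 30 minutes.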
Giardia kill: Giardia lamblia killing; Giardia lamblia trophozoite viability; activity change, % at 7.66 µM, hits read low; hit rate 0.15% among 340,000; AID 540267; in the data active = activity change below about -80%; inconclusive = between about -30% and that limit;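 also: parasites exposed to compound for two days anaerobically before the ATP read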
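Luminescent ATP signal served as the viability read-out, measured 15-30 min after adding ATP detection reagent to trophozoites that had been incubated with compounds for 48 hrs at 37 deg C anaerobically at 100 cells/well.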
Chronic BCR inh: inhibitors of chronic active B-cell receptor signaling; ABC-DLBCL IkBa-CBG/CBR reporter, luminescence ratio, 4 h; Potency, µM (doses to about 46.1 µM), usual class: inhibitors; hit rate 0.05% among 340,000; AID 493014; active = well fitted inhibition curve with a large enough effect in the signal ratio, with a control signal flat, not every such curve was filed as active; inconclusive = small, poorly fitted or top-dose-only effect, or effect the other way, or a change in a side signal; the % refers to the signal ratio
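Doxycycline induced both beetle luciferases in TMD8 lymphoma cells; IKK-driven degradation limits the IkappaBalpha-fused green signal, while red luminescence normalises for cell number and nonspecific effects. Compounds tested up to 46 uM, 4 hrs.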
Numbers stand for hits; - = inactive; ? = inconclusive; . = no result given; [ ] = another dose, or the depositor's remark. Unless noted, calls follow the shape of the dose curve; as a rule, active = well fitted curve in the direction sought with a large enough effect; inconclusive = small, poorly fitted or top-dose-only effect, or another doubt; inactive = no such curve, though single readings can be large; an effect the other way counts as inactive or inconclusive.

SMILES | TCR act | Integrin act MD | Giardia kill | Chronic BCR inh
COc1ccc(-c2nnc(NC(=O)c3ccc([N+](=O)[O-])o3)o2)c(OC)c1 | - | - | -100 | -
CCC(=O)N1CCN(c2ccc(Cl)cc2NC(=O)c2ccc([N+](=O)[O-])o2)CC1 | - | - | -100.6 | -
CCC1(c2ccc(F)cc2)NC(=O)N(CC(=O)N2c3ccccc3NC(=O)C2(C)C)C1=O (stereo not drawn) | . | - | - | -
Cc1cc(OCC(=O)NC(C)C)ccc1Cl | - | 4µM | - | -
Cc1cc(SCC(=O)NCc2ccccc2)nc(=O)[nH]1 | . | . | . | -
Cc1cnc([N+](=O)[O-])n1CCOC(=O)c1cccc(F)c1 | - | - | -80.7 | -
Cc1ccc(-c2csc(Nc3ccc(C(=O)O)cc3)[n+]2Cc2ccccc2)cc1 | - | 8.91µM | - | ?
Cc1ccc(CNC(=O)c2c(Nc3ccccc3C)sc(C(=O)c3ccc(F)cc3)c2N)cc1 | . | . | . | 22.4µM
CCCCN1C=CC(=C2C(=O)c3ccccc3C2=O)C=C1 | - | - | -95.1 | ?
Cc1nnc(SCC(=O)c2cc(C)n(C3CC3)c2C)s1 | - | - | - | -
COc1cc(Nc2c3c(nc4ccccc24)CCC3)cc(OC)c1OC | - | - | - | 20µM
CCCCNC(=O)C(CC)Sc1nnc(-c2ccc(OC)c(OC)c2)c(-c2ccc(OC)c(OC)c2)n1 (stereo not drawn) | . | . | . | -
Cc1cccc(CN2C(=O)N(c3ccc(C(C)C)cc3)S(=O)(=O)c3ccccc32)c1 | . | . | . | -
COc1cc(=O)n(C)c2ccccc12 | . | 2.2µM | - | -
CCCN1CNc2c(c(=O)[nH]c(=S)n2CCc2ccc(C)cc2)C1 | . | . | - | .
COc1ccc2oc(CS(=O)c3ccccc3)c(C(=O)O)c2c1 (stereo not drawn) | . | 13µM | - | ?
CCc1ccc(C(=O)Nc2nc3ccccc3[nH]2)cc1 | - | ? | -94 | ?
O=C(Nc1nc(-c2cccs2)cs1)c1ccco1 | - | ? | - | -
CCc1sc(Nc2cccc(C)c2C)nc1-c1cc2cccc(OC)c2oc1=O | . | . | . | -
CCCCCn1c(SCC(=O)c2ccccc2)nc2cc(C(=O)NCC3CCCO3)ccc2c1=O (stereo not drawn) | - | - | - | .
Cc1ccc(C)c(NC(=S)N=Nc2c(O)n(C)c3ccc(S(=O)(=O)N4CCOCC4)cc23)c1 | - | - | - | ?
Cc1ccc(-c2nc(-c3ccccn3)no2)cc1 | - | - | -90.3 | ?
Cc1noc(C)c1C(=O)Nc1ccc(-c2nnc3n2CCCCC3)cc1 | - | - | - | -
CC(=O)c1cccc(NC(=O)C(=O)Nc2cccc3ccccc23)c1 | - | 8.91µM | - | ?
O=[N+]([O-])c1ccc(N2CCN(c3ccccc3F)CC2)nc1 | - | 5.62µM | - | -
SMILES | TCR act | Integrin act MD | Giardia kill | Chronic BCR inh
COc1ccc(-c2nc3sc(CCNC(=O)C(=O)Nc4cc(F)ccc4F)c(C)n3n2)cc1 | . | . | . | -
N#Cc1ccc(C(=O)NC(=S)N2CCOCC2)cc1 | . | - | - | -
CCOC(=O)/C(C(N)=NCCCO)=C(/O)c1ccccc1 | . | - | - | -
COc1ccc(Br)cc1C1NC(c2ccc3c(c2)OCO3)=CC(c2ccccc2O)N1 (stereo not drawn) | . | . | - | .
O=C(O)CCCCCNC(=O)CCn1nnc2ccccc2c1=O | - | - | - | -
O=C1OC2(CCCCC2)CC2=C1C1O[C@](CCCCN3C(=O)c4ccccc4C3=O)(Cc3ccccc31)O2 | . | . | . | -[9.22 µM]
O=C(Nc1nc2ccccc2[nH]1)c1ccccc1F | - | ? | -89 | ?
CC(=O)N1CCN(c2ccc(NC(=O)c3ccc([N+](=O)[O-])o3)cc2Cl)CC1 | - | - | -80.6 | ?
Cc1ccc(Nc2ccc([N+](=O)[O-])nc2[N+](=O)[O-])cc1 | - | - | -95.7 | -
O=C(Nc1ccc(C(F)(F)F)cc1)C1(c2cccs2)CCOCC1 | . | . | . | -
CS(=O)(=O)c1ccc(S(=O)CC(=O)Oc2ccc(Cl)cc2)c([N+](=O)[O-])c1 (stereo not drawn) | - | - | - | 18µM
CN1CCN(C(c2ccccn2)c2cc(Cl)c3cccnc3c2O)CC1 (stereo not drawn) | - | - | - | 7.08µM
CCCCNC(=O)/C(=C\c1ccc([N+](=O)[O-])o1)NC(=O)c1ccccc1 | - | - | -101.1 | -
COc1ccc(N2CC(NC(=O)C3CCCCC3)CC2=O)cc1 (stereo not drawn) | . | . | . | -
COc1nn(C(C)C(=O)N2N=C(C(F)F)CC2(O)C(F)F)cc1[N+](=O)[O-] (stereo not drawn) | - | -[7.66 µM] | -81.6 | -
CCOc1ccc(S(=O)(=O)NCCC(=O)NCC(c2cccs2)N2CCOCC2)cc1 (stereo not drawn) | - | 2.24µM | - | -
O=C(CS(=O)c1ccccc1[N+](=O)[O-])Oc1ccc(Br)cc1 (stereo not drawn) | - | ? | - | -
